The values that follow come from PubChem BioAssay (NCI).

SMILES strings stand for the structures. This is part of a sample that, as a whole, favours compounds with a hit. Of some 83,000 tested, about 20% had one in any assay.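 Plates (96-well) were seeded with cells, treated with compound at one concentration, and incubated for 48 hours before percent growth was determined.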 Unmarked numbers belong to inactive results. Activity calls are given as the source filed them. Rule for the calls: active = growth percent below 10; inactive = the rest.

The subject of the test is SN12C renal. Description: NCI-60 one-dose screen, 48 h (100 = growth as untreated, 0 = no growth, -100 = all killed). To be noted: 10 µM unless noted.
`COc1ccc(-c2csc(NC(=O)CN3CCN(c4cc5c(cc4F)c(=O)c(C(=O)O)cn5C4CC4)CC3)n2)cc1`: the growth was 4.18% (active).

Consider `O=C(O)c1ccc(=O)[nH]n1`, for which the growth was 94.3%.

As to `COc1ccc(-c2cc(NC(=O)Nc3ccc(O)cc3)no2)cc1`, the growth was 74.8%.

On to `CCN(CC)CCCNc1cc(OC)cc2nc3cc(Cl)ccc3nc12`, for which the growth is 13.1%.

As for `Clc1nc(Cl)c2c3c(sc2n1)CCCC3`, the growth was 27.5%.

Turning to `CNCCCn1c2c(c3ccc([N+](=O)[O-])cc3c1=O)C(=O)c1cc(OC)cnc1-2`, the growth was -29.7% (active).

Take `C=C1CC2(OC1=O)C(=O)Nc1ccccc12` (centres undefined): the growth was 40.5%.

Turning to `CN1CCN(Cc2ccc(NC(=O)c3cncc(C#Cc4c(N)ncc5ccc(C#N)cc45)c3)cc2C(F)(F)F)CC1`, the growth was 6.26% (active).

As for `O=C1O[C@H]([C@H](O)CO)C(O)=C1O`, the growth was 104%.

Take `COC(=S)SCN(CSC(=S)OC)c1ccc(Cl)cc1`: the growth is 80.7%.

In the case of `Cc1ccc(/C=C2\Oc3cc(OCC(=O)c4ccc(Cl)cc4)ccc3C2=O)cc1`, the growth was 116%.

For `CCN(C(=O)CN1CCN(c2cc3c(cc2F)c(=O)c(C(=O)O)cn3C2CC2)CC1)c1nc(-c2ccc(OC)cc2)cs1`, the growth was 9.96% (active).

Regarding `OC(c1cc(-c2ccccc2)nc2ccc(Cl)cc12)C1CCCCN1` (centres undefined), the growth is 66.3%.

In the case of `CC#CC#Cc1cccc(=O)o1`, the growth is 81.6%.

Turning to `CNCc1cccc2c1OCCOCCOCCN(C)S(=O)(=O)c1ccc(cc1)-c1cnc(N)c(n1)C(=O)N2`, the growth is 37%.

Turning to `CCCCCCCCCCCCCCCCCCSC1=CC(=O)C(OC)=C(OC)C1=O`, the growth is 80.9%.

Turning to `CC1=C(C)C(=O)OC([C@](C)(O)[C@]2(O)CC[C@@]3(O)[C@@H]4C[C@H]5O[C@]56CC=CC(=O)[C@]6(C)[C@H]4CC[C@]23COC(=O)c2ccc(C)o2)C1` (some centres undefined), the growth was -61% (active).

Take `O=C1C[C@H](Sc2nc(-c3ccc(F)cc3)cc(C(F)(F)F)n2)[C@H]2CO[C@@H]1O2`: the growth is 92.4%.

As to `C=C1CC[C@@H]2[C@](C)(COC(C)=O)[C@H](OC(C)=O)CC[C@@]2(C)[C@@H]1CC(Nc1ccc(S(=O)(=O)Nc2nc(C)cc(C)n2)cc1)C1=CCOC1=O` (some centres undefined), the growth is 38.2%.

As for `COc1ccc(S(=O)(=O)NCCNc2nccc(-c3c(-c4cccc([N+](=O)[O-])c4)nc4sccn34)n2)cc1`, the growth is 70.3%.

Regarding `O=C(Nc1ccc(Nc2cc(Nc3ccccc3)ncn2)cc1)Nc1cc(C(F)(F)F)ccc1F`, the growth is 78.5%.

For `COc1ccc(/C=C/C(=O)c2c(O)c(C)c(O)c3c2OC2=CC(O)=C(C(C)=O)C(=O)[C@]23C)cc1`, the growth was -31.3% (active).

As to `C=C(C[n+]1ccccc1)[C@@H]1CC[C@]2(C(=O)OC)CC[C@]3(C)[C@H](CC[C@@H]4[C@@]5(C)CC[C@H](O)C(C)(C)[C@@H]5CC[C@]43C)[C@@H]12`, the growth was 95.4%.

Turning to `CCCCCCCCCCCCNC(=O)[C@H]1CSC(c2ccc(OC)c(F)c2)N1` (some centres undefined), the growth is -93% (active).

On to `COc1ccccc1N1CCN(CCn2c(=O)c3c(c4ccccc4n3C)n(C)c2=O)CC1`, for which the growth is 81.8%.

On to `CC(C)[C@H]1COC(=O)N1[C@@H]1C(=O)N([C@@H](CCC(=O)N2CCN(C3CCCC3)CC2)C(=O)N[C@@H]2CCCc3ccccc32)[C@@H]1/C=C/c1cccc(Br)c1`, for which the growth is 38%.

For the molecule `Cc1nc2nc(N)nc(N)c2nc1C`, the growth was 93.1%.

On to `COc1cnc2c(c1)C(=O)c1c-2n(CCCBr)c(=O)c2cc([N+](=O)[O-])ccc12`, for which the growth is -15.3% (active).

Consider `COc1ccc(-n2cc(-c3ccccc3)c3c(SCC(=O)N/N=C/c4ccc([N+](=O)[O-])cc4)ncnc32)cc1`, for which the growth was 102%.

In the case of `O=C(O)c1cn(C2CC2)c2cc(N3CCN(Cc4nc5c(cnn5-c5ccc([N+](=O)[O-])cc5)c(=O)[nH]4)CC3)c(F)cc2c1=O`, the growth is 95.2%.

`CCOC(=O)c1cnc2ccc(OC)cc2c1Nc1cccc(S(=O)(=O)NC)c1`: the growth is 92.9%.

Consider `CCN(CC)CCCC(C)NCCCNc1cccc2cccnc12` (centres undefined), for which the growth is 86.5%.

As for `COc1ccc(C/C(C)=C(\c2ccc(Cl)cc2)c2ccc(OCCN3CCCCCC3)cc2)cc1`, the growth was 78.3%.

Regarding `C=C1C(=O)O[C@H]2[C@H]1CC/C(Cn1cc(Cn3ccc4cc(Cl)ccc43)nn1)=C\CC[C@@]1(C)O[C@@H]21`, the growth was 19.4%.

For the molecule `COc1cc(/C=N/N(C)C)ccc1O`, the growth is 94.9%.

`CC(=O)Nc1ccc2c(c1)c(NC(C)=O)nn2C(=O)Nc1ccc(Cc2ccccc2)cc1`: the growth is 82.9%.

As for `CC(C)(C)n1cc(-c2ccnc(NCCNS(=O)(=O)c3ccccc3)c2)c(-c2cccc(O)c2)n1`, the growth was 71.8%.

Regarding `CN1C2CCC1/C(=C\c1ccc(Cl)cc1)C1=C2[C@@H](c2ccc(Cl)cc2)C(C#N)=C(N)O1` (some centres undefined), the growth is 94%.

For `O=[N+]([O-])c1cccc(-c2nc3sccn3c2-c2ccnc(NCCCNS(=O)(=O)c3cccc(F)c3)n2)c1`, the growth was 18.7%.
